Growth data for 40 compounds are collected here from PubChem BioAssay (NCI).

About 83,000 compounds went through this panel and 20% of them were active in at least one assay; those are over-represented in the sample as a whole.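 Assay: single dose, 48 h. Readout: percent growth (0 = no net growth; negative = cell death). Active: <10.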 Activity calls are given as the source filed them.

The experiment has as its system SK-MEL-2 melanoma. Nature of the experiment: NCI-60 one-dose screen, 48 h (100 = growth as untreated, 0 = no growth, -100 = all killed). As to conditions: 10 µM unless noted. The method, then: Growth inhibition of the SK-MEL-2 human tumor cell line is measured as a screen for anti-cancer activity. Cells are grown in 96 well plates and exposed to the test compound for 48 hours. Compounds are tested at a single concentration, which is 10^-5 M for most compounds. The reported endpoint is percent growth (GI% or GIPRCNT), where numbers from 0 - 100% represent growth inhibition, and numbers from -100% - 0 represent cell death. For example, a value of 40 represents 60% growth inhibition. A value of 0 means no net growth occurred over the course of the experiment. A value of -40 indicates 40% of cells at the beginning of the experiment died by the end of the experiment. A value of -100 means all cells are dead at the end of the experiment.
NCI-60 Human Tumor Cell Lines Screen was performed using the standard one-dose NCI protocol, which is described in more detail at https://dtp.cancer.gov/discovery_development/nci-60/default.htm.
Compounds with GIPRCNT values below 10 were considered active. Activity score was based on GIPRCNT using the following formula: […]
Score is 0 for GIPRCNT values of 100 or above, 50 for GIPRCNT values of 0, and 100 for GIPRCNT values of -100.
On to `c1csc(-c2c3ccc(=[N+]4CCCCC4)cc-3oc3cc(N4CCCCC4)ccc23)c1`, for which the growth is -68.5% (active).

Consider `CNC(=O)CCN1CCN(CC/C=C2\c3ccccc3Sc3ccc(Cl)cc32)CC1`, for which the growth is 28.5% (inactive).

As to `CCCCCCCOc1c(OC)cc(C2CC(=O)Nc3c2c(C)nn3-c2nc3ccccc3[nH]2)cc1OC` (stereo not given), the growth is -56.8% (active).

For the compound `COC(=O)[C@]12CC[C@@H](C)[C@H](C)[C@@H]1C1=CC[C@@H]3[C@@]4(C)C(C=O)=C[C@@](C)(COC(C)=O)[C@@H]4[C@H](O)C[C@@]3(C)[C@]1(C)CC2`, the growth was -25.4% (active).

Take `CC(=O)c1nc(Nc2ccc(C)cc2)sc1C`: the growth is 102% (inactive).

For `O=[N+]([O-])c1ccc(-c2cc(-c3ccc(Nc4nc(Nc5ccc(Cl)cc5)nc(Nc5ccc(Cl)cc5)n4)cc3)no2)cc1`, the growth is 72.4% (inactive).

Turning to `COc1cc(C2CC(=O)Nc3c2c(C)nn3-c2nc3ccccc3[nH]2)c(OC)c(OC)c1OC` (stereo not given), the growth was 50% (inactive).

With `OC(COc1ccccc1Cl)COc1ccccc1Cl`, the growth is 107% (inactive).

In the case of `Cc1ccc(S(=O)(=O)N/N=C\c2cc(Cl)ccc2O)cc1`, the growth is 99.7% (inactive).

For `NC1=NCc2nc3ccccc3c(=O)n2C1`, the growth is 92.8% (inactive).

On to `COc1ccc(-c2nc(SC(C)C)nc(NNC(N)=S)c2C#N)cc1`, for which the growth is 48.7% (inactive).

On to `Cc1ccc(C(=NN=C(N)N)c2ccc(C)cc2)cc1`, for which the growth is -4.66% (active).

`O=C(/C=C/c1c(Cl)nc2sccn12)c1nccs1`: the growth is 80.3% (inactive).

As to `COc1cc(C(=O)/C=C/c2c(-c3ccc(F)cc3)nc3sc(C)cn23)cc(OC)c1OC`, the growth was 144% (inactive).

Regarding `CC1O[C@@H](OC2[C@H](OC(=O)/C=C/c3ccc(O)c(O)c3)C(COC3O[C@H](C)C(O)C(O)[C@@H]3O)O[C@@H](OCCc3ccc(O)c(O)c3)[C@H]2O)[C@@H](O)C(O)[C@H]1O` (stereo not given in full), the growth was 99.6% (inactive).

Regarding `O=C(/C=C/c1cccc(O)c1)c1cccc(-n2cc(-c3ccc4ccccc4c3)[nH]c2=O)c1`, the growth is 84.4% (inactive).

On to `COc1cc(C2CC(c3ccc(Nc4ccnc5cc(Cl)ccc45)cc3)=NN2C=O)cc(OC)c1OC` (stereo not given), for which the growth is 97.4% (inactive).

Regarding `Cc1cc(/C=C\c2ccc3ccccc3[n+]2C)c(O)c2ncccc12`, the growth is 35.9% (inactive).

As for `NC(=S)N/N=C/Cc1ccccc1`, the growth is 106% (inactive).

Regarding `COc1ccc(-c2cc(-c3ccc(Nc4nc(Nc5ccc(Cl)cc5)nc(Nc5ccc(Cl)cc5)n4)cc3)nc(N)c2C#N)cc1`, the growth is 13.1% (inactive).

Turning to `CCc1c2c(nc3ccc(OC(=O)NCc4ccc(B5OC(C)(C)C(C)(C)O5)cc4)cc13)-c1cc3c(c(=O)n1C2)COC(=O)[C@]3(O)CC`, the growth is -28% (active).

In the case of `COc1cccc(-c2nn(-c3ccccc3)cc2-c2ccnc(NCCNC(=O)c3ccccc3)c2)c1`, the growth was 84.7% (inactive).

Consider `COc1ccc(-c2nc3ccc4[nH]ncc4c3c3c2CCCC3)cc1B(O)O`, for which the growth was 56.1% (inactive).

Take `CCN(CC)CCCNc1ccc(Nc2ccc(OC)cc2)cc1`: the growth is 108% (inactive).

In the case of `Cn1cc(-c2csc(-c3cccc(F)c3)n2)c2cccnc21`, the growth was -51.7% [100 µM] (active).

Turning to `CCCCCS(=O)(=O)Nc1ccc(C(=O)O)cc1`, the growth is 93% (inactive).

Regarding `COc1ccc(-c2cc(-c3cc(OC)ccc3OC)nc(SCC(=O)c3ccccc3)c2C#N)cc1`, the growth is 89.6% (inactive).

Consider `O=C(Nc1cccc(Cl)c1)c1cc(N=Nc2ccc([N+](=O)[O-])cc2Cl)ccc1O`, for which the growth is -26.6% (active).

Turning to `C=C1C(=O)O[C@H]2[C@H]1CC/C(COC(=O)C(=O)c1c[nH]c3ccccc13)=C\CC[C@@]1(C)O[C@@H]21`, the growth was -57.5% (active).

Regarding `COc1ccc(NC(=O)CSc2nc(C)c(C(C)=O)n2-c2ccc([N+](=O)[O-])cc2)cc1`, the growth was 89.3% (inactive).

Take `NC(=O)c1ccc[n+](Cc2ccc(Cl)cc2Cl)c1`: the growth was 95.7% (inactive).

In the case of `CCN(CC)CCN1CC(O)=C(c2nc(-c3ccc(Cl)cc3)cs2)C1=N`, the growth is 100% (inactive).

In the case of `COc1ccccc1N1C(=O)/C(=C/C2=Cc3ccccc3OC2)SC1=S`, the growth is 110% (inactive).

With `N#Cc1nc(C#N)c(Sc2ccccc2)c(Sc2ccccc2)c1Sc1ccccc1`, the growth is -64.1% (active).

With `Nc1n[nH]c2cc(F)c([C@@H]3Nc4c(F)cc5[nH]ncc5c4[C@H]4C5CCC(C5)[C@@H]34)cc12` (stereo not given in full), the growth is 43.5% (inactive).

Turning to `COc1cccc(-c2nn(-c3ccccc3)cc2-c2ccnc(NCCNC(=O)Nc3ccc(Cl)c(Cl)c3)c2)c1`, the growth was -12.1% (active).

With `Cc1ccc(C(=O)CSc2nc(-c3ccc(Br)cc3)c(C#N)c(=O)[nH]2)cc1`, the growth is 106% (inactive).

For the compound `COc1cc(N=Nc2cc(Cc3ccc(N(C)C)cc3)c(N)cc2N(C)C)c2ncccc2c1`, the growth was 29.4% (inactive).

As to `CCCCn1c(=O)c2c(nc(NCCc3ccc(O)c(O)c3)n2CCC)n(CCCC)c1=O`, the growth was 72.7% (inactive).

Turning to `N=C1CCC(=N)c2c1c(O)c1ccccc1c2O`, the growth is 117% (inactive).
